Test results published in ChEMBL document CHEMBL4513216, “Probing the Open Global Health Chemical Diversity Library for Multistage-Active Starting Points for Next-Generation Antimalarials” (ACS Infect Dis, 2020).
The whole screen tested about 69,000 compounds, of which about 8,600 (12%) showed an effect of 50% or more. The full list was thinned out, with strong results kept by preference.

tested on: Plasmodium berghei; assay: Screen against P. berghei liver stage (PbLuc), transformed with Luciferase, at 10uM; format: functional, HepG2; conditions: tested at 10 uM

SMILES	INHIBITION
Cc1ccc(C(=O)NC2CCCN(CC(N)=O)C2)c(=O)[nH]1 (stereo unspecified)	9.63%
Cc1cc(C(C)NCCN2CCC(N(C)C)CC2)c(C)s1 (stereo unspecified)	46.6%
Cc1cc(S(=O)(=O)N2CCCc3ccc(F)cc32)sc1C(=O)O	26.8%
Cc1ccc(CN2CCC3(CC2)NC(=O)CC3c2ccncc2)cc1C (stereo unspecified)	16.6%
CCOC(=O)C(C)NC(=O)N1CCN(c2nc3ccccc3n2C)CC1 (stereo unspecified)	45%
CCc1nc(CN2CCOC(CN(CC)c3cccnn3)C2)cs1 (stereo unspecified)	57%
OCC1(O)CCCN(Cc2noc(-c3ccccc3)n2)C1 (stereo unspecified)	9.41%
CC(C)c1cc(NC(=O)CN2CCC(C(N)=O)CC2)on1	9.64%
CO[C@@H]1CCN(Cc2cccc(C)n2)[C@@H]2CN(Cc3ccncc3)C[C@@H]21	-64.5%
COc1ccc2c(c1)OCC(CNC(=O)c1cnc(NC(C)C)nc1)C2 (stereo unspecified)	-42.8%
COCCn1nc(C(=O)N2CCOCC2C)ccc1=O (stereo unspecified)	47.6%
CCn1nnc(NCc2cc(Br)cc(Br)c2OC)n1	61.1%
COCCCC(=O)N1CCC(Nc2cccnn2)CC1	31.9%
Cn1c(=O)oc2cc(S(=O)(=O)N3CCC(c4ccccc4)C3)c(Cl)cc21 (stereo unspecified)	55%
CN(C)C(=O)CN1CCC2(CCCN(Cc3ccoc3)C2)C1=O (stereo unspecified)	53.9%
CC1CCN(CCNC(=O)c2sccc2C2CC2)CC1	81.5%
CN1CC(=O)N(c2ccccc2)CC12CCN(Cc1nccn1C)C2 (stereo unspecified)	7.31%
CCCN1CCC(c2nc3ccc(-c4ccncc4)cn3n2)CC1	16.8%
O=C(Cn1cnc2ccsc2c1=O)NCCCc1nnc2ccccn12	34.3%
COc1ccc2cc(C(=O)NCCc3nc(C)no3)[nH]c2c1	-1.79%
CCCC(NC(=O)c1cc(C)ccc1O)c1nnn[nH]1 (stereo unspecified)	34.6%
O=C(NCCN1CCCCCC1)c1n[nH]c(=O)c2ccccc12	4.71%
c1cnc(N2CCO[C@H]3CN(Cc4c[nH]cn4)C[C@H]32)cn1	37.8%
CCc1noc(CN2CCN(C(=O)COC)CC2)n1	25.6%

SMILES	INHIBITION
CC(O)CNc1nc(-c2cccnc2)nc2c1CCC2 (stereo unspecified)	-43%
Cc1cc(N2CC(c3n[nH]c4nccnc34)C2)ncn1	18.3%
CC(=O)c1ccc(N2CCC3(CCC(=O)N(CCCO)C3)CC2)nc1	30.9%
Cc1noc(C)c1CN1CCC2(CC1)NC(=O)CC2c1cnn(C)c1 (stereo unspecified)	12.5%
CNC(=O)c1nc(COc2c(C)occc2=O)no1	-11.9%
CO[C@H]1CCN(C(=O)c2ccc3[nH]nnc3c2)C[C@@]12CCCO2	5.34%
Cc1ncsc1CN1C[C@H]2OCC[C@H]2[C@H](C(=O)NCC2CC2)C1	34.4%
CCC(C)(COc1ncccc1Cl)NCC(=O)Nc1ccc(Br)cn1 (stereo unspecified)	36.5%
Cc1noc(CS(=O)(=O)C/C=C/c2ccccc2)n1	60.2%
CCN(C)S(=O)(=O)NCC1CCN(Cc2ccccc2C)CC1	24%
COCc1ncc(CN2CCC(Oc3ccc(OC)cc3)CC2)cn1	56%
COCCC(=O)N1C[C@H]2CN(Cc3cccc(C)n3)C(=O)[C@H]2C1	26.6%
Cc1nnc(N2CC[C@H]3O[C@H](C(=O)NCc4ccccn4)CC[C@H]32)s1	21.8%
CC(C)Cn1c(=O)n(CCCn2cccn2)c2cc(C(=O)O)cnc21	-18.1%
CC(C)N1[C@H](Cn2cccn2)C[C@@H]2CN(Cc3ccoc3)CC[C@@H]21	57.9%
CC(C(=O)NCC(F)(F)F)N1CCC(N2CCN(C)C2=O)CC1 (stereo unspecified)	35.9%
CSC1=Nc2c(cnn2-c2ccc(C)cc2)C2=NCCCN12	69.8%
COC1COC2(CCN(c3ccc(C#N)cc3)CC2)C1 (stereo unspecified)	-36.5%
COc1ccc2c(c1)ncn2C[C@]1(O)CCCN2CCCC[C@@H]21	58.5%
CCO[C@@H]1CC[C@H]2[C@H]1OCCN2S(=O)(=O)C1CC1	2.59%
CCN1CCCC1(C)c1nc(C)cc(N)n1 (stereo unspecified)	-2.09%
CCn1nc(C)cc1C(=O)N1C[C@@H]2C[C@@H](c3nc(C)cs3)O[C@@H]2C1	15.6%
CCOCc1nc(N2CCCC2)sc1C(=O)NCCC(=O)OCC	2.55%
Cc1nccn1C1CCCN(C(=O)c2cnc[nH]2)C1 (stereo unspecified)	-9.37%

SMILES	INHIBITION
CCC1CN(C)c2ccccc2CN1C(=O)CCn1cncn1 (stereo unspecified)	44%
CC1(C(=O)NCCc2ccc(F)cc2)CCOCC1	54%
Cc1cnccc1CNCc1ccc(OC23CCCN(CC2)C3)cc1 (stereo unspecified)	21.525%
CC(C)N1CCC(C(=O)N2CCN(c3cccc(C(=O)O)c3)CC2)CC1	43.9%
Fc1cnc(N2C[C@@H]3C[C@@H](c4nc(C5CC5)cs4)O[C@@H]3C2)nc1	62.3%
CCOc1ccc(C#N)cc1NCC(=O)NC(=O)NC	2.3%
O=C1Nc2ccccc2/C1=C1\CCCCCN1	-2.09%
Cc1cccc(CN2C[C@@H]3CN(C(=O)c4ccco4)C[C@@H]3C2=O)n1	23.5%
CCn1cnnc1CNC(=O)N1CCN(Cc2ccsc2)CC1	-63.3%
CC(NC(=O)N1CCC2(C1)OCCO2)c1cccc(Cl)c1 (stereo unspecified)	5.58%
Cc1ccc(C(=O)NCCCN2CCOCC2)c(Cl)c1	-56.5%
CN(C)C(=O)N1C[C@H]2CC[C@@H](C1)N(C/C=C/c1ccc(F)cc1)C2	-27.7%
O=C(Nc1cccnc1)[C@H]1C[C@H]2CN(S(=O)(=O)C3CC3)C[C@@H]1O2	48.6%
COc1ccccc1Oc1ncccc1CNC(=O)C(C)N1CCCC1 (stereo unspecified)	21.7%
CCOC(=O)N1CCC(Nc2cc(CC)nc3c(C)c(C)nn23)CC1	-31.4%
CN(C)Cc1cc(C2CCN(C(=O)C3CCCNC3)CC2)nn1C (stereo unspecified)	27.2%
O=C(Cc1ccon1)Nc1cncc(Br)c1O	-9.23%
CCOCC1CN(C(=O)c2cc(C)oc2C)Cc2c1cnn2C (stereo unspecified)	36.2%
CC(C)c1cc(C2CCN(Cc3cc(F)cc(F)c3)CC2)[nH]n1	49.5%
CCn1nc(C)c2nc(C(C)C)nc(NCCc3ccc(O)cc3)c21	68.1%
O=C1CCc2cc(S(=O)(=O)NC(=O)c3ccc4c(c3)COC4)ccc2N1	62.9%
CCc1ncnc(N2CCCC(c3cc(C(N)=O)[nH]n3)C2)c1F (stereo unspecified)	-24%
COCc1cnc2n1CCN(C(=O)c1ccc3ccccc3n1)C2C (stereo unspecified)	61.1%
